19 compounds from PubChem BioAssay (NCATS) can be followed below.

Test [1] is described as follows: P-glycoprotein substrates identified in KB-8-5-11 adenocarcinoma cell line, qHTS therapeutic library screen (AID 1346987). Also: nearly all actives have a fitted effect of over 65% in size. Also: potency is read from the fitted curve at half-maximal effect. A digest of the protocol: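 In this qHTS, P-gp-rich KB-8-5-11 cells received library compounds across a concentration range. Viability was quantified by luminescence after 72 h at 37 degree C.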
Test [2] in a line: NS1 protein of Zika virus - qHTS assay to identify small molecule inhibitors in human HEK 293 cells (AID 1347053). Also: nearly all actives have a fitted effect of over 55% in size. Also: potency is read from the fitted curve at half-maximal effect. Put shortly:
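Read-out is a two-antibody TR-FRET for ZIKV NS1, normalized between uninfected cells and infected cells. Compound added 1 h before MR766 infection at MOI 0.5; human HEK 293 cells incubated 24 h, 37 C.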

Test [3] in a line: qHTS for Inhibitors of the Functional Ribonucleoprotein Complex (vRNP) of Lassa (LASV) Arenavirus: LASV Primary Screen - GLuc reporter signal (AID 1347082; calls by dose curve; tested in HEK293 reporter line; also: series mostly up to about 57 µM; nearly all actives have a fitted effect of over 60% in size). A general note: qHTS replaces the single test concentration by a dilution series.
Test [4] in a line: qHTS for Inhibitors of the Functional Ribonucleoprotein Complex (vRNP) of Lassa (LASV) Arenavirus: Viability assay - alamar blue signal for LASV Primary Screen (AID 1347083; calls by dose curve; tested in HEK293 reporter line; also: series mostly up to about 57 µM; nearly all actives have a fitted effect of over 80% in size).
The nature of test [5]: qHTS for Inhibitors of the Functional Ribonucleoprotein Complex (vRNP) of Lymphocytic Choriomeningitis Arenaviruses (LCMV): Viability assay - alamar blue signal for LCMV Primary Screen (AID 1347085; calls by dose curve; tested in HEK293 reporter line; also: series mostly up to about 57 µM; nearly all actives have a fitted effect of over 80% in size).
The target in test [6] is Nucleoprotein (Lymphocytic choriomeningitis virus (strain Armstrong)) (UniProt P09992). Description: qHTS for Inhibitors of the Functional Ribonucleoprotein Complex (vRNP) of Lymphocytic Choriomeningitis Arenaviruses (LCMV): LCMV Primary Screen - GLuc reporter signal (AID 1347086; calls by dose curve; also: series mostly up to about 57 µM; nearly all actives have a fitted effect of over 70% in size).
Test [7] is described as follows: qHTS of pediatric cancer cell lines to identify multiple opportunities for drug repurposing: Primary screen for TC32 cells (AID 1347089). Also: nearly all actives have a fitted effect of over 60% in size. Also: potency is read from the fitted curve at half-maximal effect. A digest of the protocol:
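In the primary qHTS, MIPE compounds were tested at 11 concentrations (0.78 nM to 46 µM) and NPC compounds at 8 (0.59 nM to 46 µM) on TC32 cells for 48 h. CellTiter-Glo luminescence gave viability.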

Test [8] can be described thus: qHTS of pediatric cancer cell lines to identify multiple opportunities for drug repurposing: Primary screen for DAOY cells (AID 1347090). Also: nearly all actives have a fitted effect of over 55% in size. Also: potency is read from the fitted curve at half-maximal effect. Put shortly: (§1)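 Cell viability, CellTiter-Glo luminescence; 500-1,000 cells/well, 8- or 11-point titration, 48 h compound exposure at 37 degrees C, 5% CO2. Controls: DMSO neutral, bortezomib 2.3 µM final as positive.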
The nature of test [9]: qHTS of pediatric cancer cell lines to identify multiple opportunities for drug repurposing: Primary screen for SJ-GBM2 cells (AID 1347091). Also: potency is read from the fitted curve at half-maximal effect. A digest of the protocol: as §1
Test [10] in a line: qHTS of pediatric cancer cell lines to identify multiple opportunities for drug repurposing: Primary screen for A673 cells (AID 1347092). Also: nearly all actives have a fitted effect of over 45% in size. Also: potency is read from the fitted curve at half-maximal effect. A digest of the protocol:
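48 h compound exposure, A673, 500-1,000 cells/well, 37 degrees C/5% CO2. MIPE: 11-point, 0.78 nM-46 µM; NPC: 8-point, 0.59 nM-46 µM (final). Readout CellTiter-Glo luminescence after 15 min RT.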

Test [11] in a line: qHTS of pediatric cancer cell lines to identify multiple opportunities for drug repurposing: Primary screen for SK-N-MC cells (AID 1347093). Also: potency is read from the fitted curve at half-maximal effect. Put shortly:
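Metabolically active cells were quantified by ATP-dependent luminescence (CellTiter-Glo, 15 min at room temperature) following 48 h treatment. Cells had been plated at 500-1,000 per well and settled for 5 h beforehand.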

Where “and” joins values, the source holds several entries; their conditions need not be identical. Identical values can stand only once. Inconclusive results are not listed. Some compounds were tested as several samples or in several runs, with calls that do not always agree. Calls of active or inactive are those of the source. Unless noted, calls follow the shape of the dose curve; as a rule, active = well fitted curve in the direction sought with a large enough effect; inconclusive = small, poorly fitted or top-dose-only effect, or another doubt; inactive = no such curve, though single readings can be large; an effect the other way counts as inactive or inconclusive.

Sequence of Nucleoprotein (Lymphocytic choriomeningitis virus (strain Armstrong)) (P09992 whole entry, looked up): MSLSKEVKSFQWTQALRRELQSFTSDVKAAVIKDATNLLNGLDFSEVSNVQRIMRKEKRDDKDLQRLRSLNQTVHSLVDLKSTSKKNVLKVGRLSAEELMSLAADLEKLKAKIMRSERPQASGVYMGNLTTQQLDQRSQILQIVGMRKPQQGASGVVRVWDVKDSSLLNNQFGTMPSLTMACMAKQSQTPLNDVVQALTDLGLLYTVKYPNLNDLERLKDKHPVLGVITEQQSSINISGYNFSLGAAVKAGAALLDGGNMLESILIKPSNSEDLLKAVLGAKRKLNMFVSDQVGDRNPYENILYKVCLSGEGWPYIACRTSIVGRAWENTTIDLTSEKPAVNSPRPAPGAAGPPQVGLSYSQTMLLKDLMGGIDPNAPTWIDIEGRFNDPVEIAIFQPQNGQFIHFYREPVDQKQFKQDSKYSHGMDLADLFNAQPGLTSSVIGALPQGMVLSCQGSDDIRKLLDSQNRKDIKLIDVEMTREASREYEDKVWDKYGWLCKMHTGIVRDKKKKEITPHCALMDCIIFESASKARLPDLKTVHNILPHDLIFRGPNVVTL

Regarding `CC(C)NCC(O)c1ccccc1Cl` (centres undefined), the Potency result in test [1], in test [2], in test [3], in test [4], in [5] and in [6] was “inactive” throughout. Also, the Potency result in [7], in test [8], in [9], in test [10] and in test [11] was “inactive” in each case.

For `N[C@@H]1C[C@H]1c1ccccc1`, the Potency result in [1], in [2], in test [3], in test [4], in [5] and in [6] was “inactive” throughout. Besides, the Potency result in [7], in test [8], in test [9], in [10] and in test [11] was “inactive” throughout.

As for `O=C(NC(O)C(Cl)(Cl)Cl)NC(O)C(Cl)(Cl)Cl` (centres undefined), the Potency result in [1], in test [2], in test [3], in test [4], in [5] and in test [6] was “inactive” each time. Moreover, the Potency result in test [7], in test [8] and in [10] was “inactive” in each case.

As to `N[C@@H](Cc1ccc(N(CCCl)CCCl)cc1)C(=O)O`, the Potency entry in [1], in test [3], in test [4], in test [5] and in test [6] was “inactive” throughout. Moreover, the Potency in test [2] is 8.33 µM (active); in test [7] it was 20.8 µM (active); in test [8], 16.8 µM (active) and 18.7 µM (active); in test [10], 6.68 µM (active) and 5.9 µM (active).

Regarding `CC(C)=CC1C(C(=O)OCc2cccc(Oc3ccccc3)c2)C1(C)C` (centres undefined), the Potency result in test [1], in test [2], in [3], in test [4], in test [5] and in test [6] was “inactive” throughout. Also, the Potency result in [7], in test [8] and in [10] was “inactive” throughout.

For the compound `CCC(C(N)=O)N1CCCC1=O` (centres undefined), the Potency result in [1], in test [2], in test [3], in [4], in [5] and in test [6] was “inactive” each time. Also, the Potency result in test [7], in test [8], in [9], in [10] and in test [11] was “inactive” in each case.

In the case of `COc1ccc(C(=O)c2c(C)n(CCN3CCOCC3)c3ccccc23)cc1`, in [1], the Potency entry was “inactive and 5.8 µM (active)”. Also, the Potency entry in [2], in [3], in [4], in test [5], in test [6] and in test [7] was “inactive” throughout. Further, the Potency entry in test [8], in [10] and in test [11] was “inactive” in each case.

In the case of `c1ccc2c(c1)Nc1ccccc1S2`, the Potency entry in [1], in test [2], in [3], in test [4], in [5] and in test [6] was “inactive” each time. Further, the Potency entry in test [7], in test [8] and in test [10] was “inactive” each time.

Turning to `CCN(C(C)=O)c1cccc(-c2ccnc3c(C#N)cnn23)c1`, the Potency result in test [1], in test [2], in test [3], in test [4], in [5] and in test [6] was “inactive” each time. Moreover, the Potency entry in test [7], in test [8], in [9] and in test [10] was “inactive” throughout.

`CC(=O)Nc1cc([As](=O)(O)O)ccc1O`: the Potency entry in test [1], in test [2], in test [3], in test [4], in test [5] and in test [6] was “inactive” throughout. Moreover, the Potency result in test [7], in [8], in test [10] and in [11] was “inactive” throughout.

In the case of `CC[N+]1(C)CCCC(OC(=O)C(O)(c2ccccc2)c2ccccc2)C1` (centres undefined), the Potency result in test [1], in test [2], in test [3], in test [4], in [5] and in test [6] was “inactive” each time. Further, the Potency result in test [7], in test [8], in test [9] and in test [10] was “inactive” throughout.

As for `CCCC1CCCCN1` (centres undefined), the Potency result in test [1], in [2], in [3], in test [4], in test [5] and in test [6] was “inactive” each time. The Potency result in [7], in test [8], in [9], in test [10] and in [11] was “inactive” each time.

With `Clc1cccc(N2CCNCC2)c1`, the Potency result in test [1], in test [2], in test [3], in [4], in [5] and in test [6] was “inactive” in each case. Besides, the Potency result in test [7], in [8] and in [10] was “inactive” in each case.

For `CC(C)(C)CC(C)(C)c1ccc(O)cc1`, the Potency result in test [1], in [2], in [3], in [4], in [5] and in test [6] was “inactive” throughout. The Potency result in test [7] and in test [8] was “inactive” in each case. For the same compound, the figures for the Potency in [9] and in [11] were 21.7 µM (active) and 27.3 µM (active), respectively.

Consider `Oc1ccccc1-c1ccccc1`, for which the Potency result in test [1], in test [2], in test [3], in test [4], in test [5] and in test [6] was “inactive” throughout. Further, the Potency entry in [7], in test [8], in [9] and in test [10] was “inactive” each time.

For the compound `CCN(CC)CCOC(=O)C(O)(c1ccccc1)c1ccccc1`, the Potency entry in test [1], in test [2], in test [3], in [4], in test [5] and in test [6] was “inactive” each time. The Potency entry in test [7], in [8], in test [9], in [10] and in test [11] was “inactive” in each case.

For the compound `N[C@@H](Cc1ccc(Oc2cc(I)c(O)c(I)c2)c(I)c1)C(=O)O`, the Potency result in [1], in test [2], in test [3], in [4], in [5] and in [6] was “inactive” each time. Further, the Potency result in test [7], in test [8] and in test [10] was “inactive” in each case.

In the case of `CC(C)(N)Cc1ccc(Cl)cc1`, the Potency result in test [1], in test [2], in test [3], in test [4], in [5] and in test [6] was “inactive” in each case. Further, the Potency entry in test [7], in [8], in [9], in test [10] and in [11] was “inactive” in each case.

As for `CN(C)CCc1ccc(O)cc1`, the Potency entry in test [1], in test [2], in test [3], in test [4], in [5] and in [6] was “inactive” each time. Moreover, the Potency entry in [7], in [8] and in [10] was “inactive” in each case.
